This passage reports Potency results from PubChem BioAssay (Tox21).

The structures appear in SMILES notation. Records with an inconclusive call do not appear. The source made the active and inactive calls. Unless noted, calls come from the whole dose curve.

A short description of experiment [1]: Nuclear factor erythroid 2-related factor 2/antioxidant responsive element (Nrf2/ARE) small molecule agonists: luciferase reporter gene qHTS assay in human keratinocytes (AID 1919969). Note: nearly all actives have a fitted effect of over 35% in size. Note: potency is the fitted concentration of half-maximal effect. Background: In a reporter assay the amount or activity of a reporter protein is the signal.
Experiment [2] concerns the target Gonadotropin-releasing hormone receptor (Homo sapiens) (UniProt P30968). Description: Human gonadotropin-releasing hormone receptor (GnRHR) small molecule agonists, calcium flux assay in GnRHR-HEK293 cells (AID 1920063). Note: nearly all actives have a fitted effect of over 35% in size. Note: potency is the fitted concentration of half-maximal effect. The gist of the method: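 HEK293 cells stably expressing human GnRHR were plated 18 h at 37 °C, loaded with calcium dye 1 h at 37 °C, then given compound in agonist mode; fluorescence (Ex/Em 480/540) read kinetically for 3 min at 1 s intervals.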
(Calcium assays in cells follow changes in intracellular calcium, usually with a dye or a luminescent sensor.)

Experiment [3] deals with KiSS-1 receptor (Homo sapiens) (UniProt Q969F8). Description: Human kisspeptin (KISS1R) small molecule agonists, calcium flux assay in KISS1R-HEK293 cells (AID 1920064; active = well fitted activation curve with a large enough effect in the repeat runs; note: potency is the fitted concentration of half-maximal effect). The gist of the method:
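HEK293 cells stably expressing human KISS1R were plated 18 h at 37 °C, loaded with calcium dye for 1 h at 37 °C, then given compound by pin tool. Fluorescence (Ex/Em 480/540) was read kinetically for 3 min.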

A short description of experiment [4]: G protein-coupled receptor (GPCR) small molecule agonists, calcium flux assay: HEK293 wild type cell line counter screen (AID 1920065). Note: potency is the fitted concentration of half-maximal effect. The gist of the method: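 Cells were plated and cultured 18 h at 37 C/5% CO2, then loaded with calcium dye for 1 h at 37 C. Compounds in DMSO were pin-transferred in agonist mode, and fluorescence (Ex/Em 480/540) was read kinetically for 3 min at 1 s intervals.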

Experiment [5] in a line: p53 small molecule agonists, cell-based qHTS assay with human liver microsomes: qHTS cell viability counter screen (AID 1963579). Note: nearly all actives have a fitted effect of over 45% in size. A digest of the protocol: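 After the 460/530 nm beta-lactamase read, CellTiter-Glo was added to the same wells and luminescence measured after 30 min at room temperature, giving viability of p53RE-bla cells treated 16 h with compounds plus microsomes and NADPH.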

Experiment [6] is described as follows: p53 small molecule agonists, cell-based qHTS assay with rat liver microsomes: qHTS cell viability counter screen (AID 1963580). Note: nearly all actives have a fitted effect of over 45% in size. A digest of the protocol: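 Intracellular ATP, by CellTiter-Glo luminescence, defines viability. HCT-116 p53RE-bla cells, 4,000 per well, were compound-treated in the presence of rat liver microsomes and NADPH for 16 h at 37 C.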
A general note: qHTS replaces the single test concentration by a dilution series.

The nature of experiment [7]: p53 small molecule agonists, cell-based qHTS assay: qHTS cell viability counter screen (AID 1963581). Note: nearly all actives have a fitted effect of over 45% in size. A digest of the protocol: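 p53RE-bla HCT-116 cells were exposed to compounds for 16 h at 37 C; after the beta-lactamase FRET read in the same wells, CellTiter-Glo was added and luminescence (intracellular ATP) read after 30 min at room temperature.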
Experiment [8] has as its target 5-hydroxytryptamine receptor 2A (Homo sapiens) (UniProt P28223). Kind of experiment: 5-hydroxytryptamine receptor 2A (HTR2A) small molecule antagonists, cell-based qHTS assay (AID 1963586). Note: nearly all actives have a fitted effect of over 45% in size. The gist of the method:
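Antagonist-mode intracellular calcium assay: DOI (4 nM) added after 5 min compound pre-incubation at room temperature to dye-loaded HTR2A-CHO cells. Fluorescence followed for 3 min, sampled every second.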

For experiment [9] the target is unchanged. Kind of experiment: 5-hydroxytryptamine receptor 2A (HTR2A) small molecule agonists, cell-based qHTS assay (AID 1963587). Note: nearly all actives have a fitted effect of over 30% in size. Note: potency is the fitted concentration of half-maximal effect. A digest of the protocol:
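Kinetic calcium-flux fluorescence (2 min, 1 sec intervals) after compound addition in agonist mode. HTR2A-CHO cells were cultured 18 h, then dye-loaded 1 h at 37 C.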

In experiment [10] the target is Muscarinic acetylcholine receptor M1 (Homo sapiens) (UniProt P11229). Kind of experiment: Cholinergic receptor muscarinic 1 (CHRM1) small molecule antagonists, cell-based qHTS assay (AID 1963588). Note: nearly all actives have a fitted effect of over 40% in size. Note: potency is the fitted concentration of half-maximal effect. A digest of the protocol: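 CHRM1-CHO calcium-flux assay, antagonist mode. Cells were seeded 18 h, dye-loaded 1 h at 37 C and given compound for 5 min at RT, then acetylcholine was added at 50nM. FDSS fluorescence was read 3 min; 15 concentrations, three runs.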

The target is the same in experiment [11]. Kind of experiment: Cholinergic receptor muscarinic 1 (CHRM1) small molecule agonists, cell-based qHTS assay (AID 1963589). Note: nearly all actives have a fitted effect of over 35% in size. Note: potency is the fitted concentration of half-maximal effect. The gist of the method:
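CHO cells stably expressing human CHRM1, seeded 18 h at 37 C/5% CO2, dye-loaded 1 h at 37 C, then given compound in agonist mode; intracellular calcium fluorescence read kinetically at 1 s intervals. Fifteen concentrations, three independent runs.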

Experiment [12] is described as follows: cAMP Responsive Elements (CRE) small molecule agonists, cell-based qHTS assay (AID 1963590). A digest of the protocol: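 CRE-bla HEK 293T cells in DMEM with 10% dialyzed FBS, NEAA, pyruvate and 25 mM HEPES were plated 18 h at 37 C/5% CO2, then exposed to compounds in DMSO for 3 h before LiveBLAzer B/G FRET substrate addition.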
Experiment [13] is described as follows: cAMP Responsive Elements (CRE) small molecule antagonists, cell-based qHTS assay (AID 1963591; active = well fitted inhibition curve with a large enough effect in the signal ratio in the repeat runs, not every such curve was filed as active; the % refers to the signal ratio). A digest of the protocol: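 CRE-bla HEK293T cells were plated 18 h at 37 °C/5% CO2, pinned with compound in DMSO, then stimulated with NKH477 at 0.25 uM final for 3 h. LiveBLAzer B/G FRET substrate was added and plates incubated 2 h at room temperature.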
Experiment [14] addresses Beta-2 adrenergic receptor (Homo sapiens) (UniProt P07550). Kind of experiment: Adrenergic beta2 receptor (ADRB2) small molecule antagonists, cell-based qHTS assay (AID 1963592). Note: series mostly up to about 92 µM; nearly all actives have a fitted effect of over 50% in size. A digest of the protocol:
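Cells (CHO, stable ADRB2 overexpression) incubated 18-20hr at 37C; compounds added from DMSO; agonist mix (1nM isoproterenol, 100uM IBMX, 25uM Ro-20-1724) added; 0.5hr RT; d2-cAMP and anti-cAMP-cryptate added; 1hr RT; 665/615 nm read.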

Experiment [15] has as its target D(2) dopamine receptor (Homo sapiens) (UniProt P14416). Description: Dopamine D2 receptor (DRD2) small molecule agonists, cell-based qHTS assay (AID 1963594). Note: nearly all actives have a fitted effect of over 35% in size. A digest of the protocol: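 cAMP accumulation in DRD2-HEK293 cells measured by HTRF after 1 h detection; compounds added 10 min before NKH477 (200nM […]) forskolin-analogue stimulation, 30 min at room temperature, with Ro20-1724 present at 0.1 mM final.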

Experiment [16] has the same target. Description: Dopamine D2 receptor (DRD2) small molecule antagonists, cell-based qHTS assay (AID 1963595; active = well fitted inhibition curve with a large enough effect in the signal ratio in the repeat runs, with a control signal flat; the % refers to the signal ratio). The gist of the method:
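Antagonism was scored as restored cAMP in HEK293-DRD2 cells. These cells were stimulated with 200 nM NKH477 and 12 nM quinpirole for 30 min at room temperature, in the presence of 0.1 mM Ro20-1724.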

Experiment [17] is described as follows: p53 small molecule agonists, cell-based qHTS assay with rat liver microsomes (AID 1963578). A digest of the protocol:
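Metabolic activation is supplied by rat liver microsomes with NADPH (each 0.5 mg/mL final). p53RE-bla cells incubate with compound 16 h at 37 C; reporter activity is measured by LiveBLAzer fluorescence.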

Experiment [18] is described as follows: p53 small molecule agonists, cell-based qHTS assay (AID 1963582; active = well fitted activation curve with a large enough effect in the signal ratio in the repeat runs, not every such curve was filed as active; the % refers to the signal ratio). The gist of the method: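 p53RE-bla beta-lactamase reporter cells rested 5 h at 37 C/5% CO2, then received compounds in DMSO by pin transfer and were incubated 16 h at 37 C. LiveBLAzer B/G FRET substrate was loaded for 2 h at room temperature before fluorescence reading.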
The target of experiment [19] is Beta-2 adrenergic receptor (Homo sapiens) (UniProt P07550). Kind of experiment: Adrenergic beta2 receptor (ADRB2) small molecule agonists, cell-based qHTS assay (AID 1963593).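 Note: CHO cells stably overexpressing human ADRB2.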 The gist of the method: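 CHO cells stably over-expressing ADRB2 were plated overnight at 37C, then dosed with compounds plus a stimulation mix containing 100uM IBMX and 25uM Ro-20-1724 for 0.5hr at room temperature. cAMP was measured by HTRF competition, 1hr.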
Sequence of Beta-2 adrenergic receptor (Homo sapiens) (P07550 whole entry, looked up): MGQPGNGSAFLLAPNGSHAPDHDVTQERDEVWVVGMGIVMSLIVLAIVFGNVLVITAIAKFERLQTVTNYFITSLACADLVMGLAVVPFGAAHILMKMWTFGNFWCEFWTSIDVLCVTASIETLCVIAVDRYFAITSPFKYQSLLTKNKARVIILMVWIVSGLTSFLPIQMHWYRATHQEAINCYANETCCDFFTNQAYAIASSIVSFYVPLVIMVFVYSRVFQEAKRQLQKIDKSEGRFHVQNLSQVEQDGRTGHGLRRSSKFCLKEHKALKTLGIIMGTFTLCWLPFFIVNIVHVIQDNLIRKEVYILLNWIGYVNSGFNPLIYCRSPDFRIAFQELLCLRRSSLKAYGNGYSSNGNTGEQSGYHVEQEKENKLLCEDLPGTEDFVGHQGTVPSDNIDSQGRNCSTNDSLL

Sequence of 5-hydroxytryptamine receptor 2A (Homo sapiens) (P28223 whole entry, looked up): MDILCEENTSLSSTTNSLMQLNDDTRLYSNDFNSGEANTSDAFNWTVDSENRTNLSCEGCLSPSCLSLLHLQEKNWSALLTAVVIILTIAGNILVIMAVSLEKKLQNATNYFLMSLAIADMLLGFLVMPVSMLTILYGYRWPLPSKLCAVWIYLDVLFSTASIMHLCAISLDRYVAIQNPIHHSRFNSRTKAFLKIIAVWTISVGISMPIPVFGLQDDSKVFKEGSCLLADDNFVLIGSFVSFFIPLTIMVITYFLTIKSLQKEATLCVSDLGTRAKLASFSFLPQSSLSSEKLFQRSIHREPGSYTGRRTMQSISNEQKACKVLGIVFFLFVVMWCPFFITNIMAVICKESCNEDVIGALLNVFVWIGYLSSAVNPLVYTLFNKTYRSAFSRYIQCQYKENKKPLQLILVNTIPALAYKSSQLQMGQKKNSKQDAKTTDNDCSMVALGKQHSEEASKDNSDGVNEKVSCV
Sequence of Muscarinic acetylcholine receptor M1 (Homo sapiens) (P11229 whole entry, looked up): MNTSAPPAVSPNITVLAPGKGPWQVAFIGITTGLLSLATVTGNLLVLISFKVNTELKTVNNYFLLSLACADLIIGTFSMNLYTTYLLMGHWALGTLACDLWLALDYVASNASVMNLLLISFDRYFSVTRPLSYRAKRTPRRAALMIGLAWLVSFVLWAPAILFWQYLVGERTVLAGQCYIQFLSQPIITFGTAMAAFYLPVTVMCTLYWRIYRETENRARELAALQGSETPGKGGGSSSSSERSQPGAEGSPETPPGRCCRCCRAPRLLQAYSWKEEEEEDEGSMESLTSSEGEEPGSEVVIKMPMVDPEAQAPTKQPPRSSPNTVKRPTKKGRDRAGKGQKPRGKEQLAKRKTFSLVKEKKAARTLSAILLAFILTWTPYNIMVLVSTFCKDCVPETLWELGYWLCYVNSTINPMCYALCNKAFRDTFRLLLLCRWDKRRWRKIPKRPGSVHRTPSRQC
Sequence of D(2) dopamine receptor (Homo sapiens) (P14416 whole entry, looked up): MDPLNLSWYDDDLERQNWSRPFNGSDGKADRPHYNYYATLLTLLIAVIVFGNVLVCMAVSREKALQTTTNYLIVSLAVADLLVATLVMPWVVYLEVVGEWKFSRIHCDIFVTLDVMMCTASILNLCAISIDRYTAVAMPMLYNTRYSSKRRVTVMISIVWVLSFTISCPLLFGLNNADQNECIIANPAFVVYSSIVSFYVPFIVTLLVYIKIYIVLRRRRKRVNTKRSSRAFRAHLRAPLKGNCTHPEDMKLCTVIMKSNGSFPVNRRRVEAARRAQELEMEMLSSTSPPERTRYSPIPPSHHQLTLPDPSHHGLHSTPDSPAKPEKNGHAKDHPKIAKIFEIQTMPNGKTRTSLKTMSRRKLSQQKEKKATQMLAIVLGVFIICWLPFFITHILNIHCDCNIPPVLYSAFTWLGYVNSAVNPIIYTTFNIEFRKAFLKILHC
Sequence of KiSS-1 receptor (Homo sapiens) (Q969F8 whole entry, looked up): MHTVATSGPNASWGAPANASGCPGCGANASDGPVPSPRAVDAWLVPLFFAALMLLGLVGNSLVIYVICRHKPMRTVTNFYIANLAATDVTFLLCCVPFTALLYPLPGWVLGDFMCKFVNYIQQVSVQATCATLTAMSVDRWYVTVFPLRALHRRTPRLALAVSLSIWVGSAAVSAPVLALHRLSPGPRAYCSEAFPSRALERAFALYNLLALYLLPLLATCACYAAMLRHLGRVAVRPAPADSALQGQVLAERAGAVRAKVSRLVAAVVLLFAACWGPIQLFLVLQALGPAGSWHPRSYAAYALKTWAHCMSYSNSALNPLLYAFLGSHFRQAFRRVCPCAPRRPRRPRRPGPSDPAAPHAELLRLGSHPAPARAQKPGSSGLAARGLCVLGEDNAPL
Sequence of Gonadotropin-releasing hormone receptor (Homo sapiens) (P30968 whole entry, looked up): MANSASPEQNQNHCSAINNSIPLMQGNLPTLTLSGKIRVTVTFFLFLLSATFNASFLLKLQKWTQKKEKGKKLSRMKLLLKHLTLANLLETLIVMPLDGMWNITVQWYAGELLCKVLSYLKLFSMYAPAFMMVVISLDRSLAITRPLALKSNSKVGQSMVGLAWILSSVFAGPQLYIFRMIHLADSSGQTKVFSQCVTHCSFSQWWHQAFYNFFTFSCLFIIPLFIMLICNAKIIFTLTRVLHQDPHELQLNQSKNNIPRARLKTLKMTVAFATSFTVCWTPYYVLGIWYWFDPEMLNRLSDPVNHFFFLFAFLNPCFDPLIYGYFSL

Turning to `CCCCCCCCCCCCCCC`, the Potency result in experiment [1], in experiment [2], in experiment [3], in experiment [4], in experiment [5] and in experiment [6] was “inactive” each time. The Potency result in experiment [7], in experiment [8], in experiment [9], in experiment [10], in experiment [11] and in experiment [12] was “inactive” each time. Moreover, the Potency entry in experiment [13], in experiment [14], in [15] and in [16] was “inactive” throughout.

Consider `OC12N=C(c3ccccc3)SC1Cc1cc(Cl)ccc12` (stereo not given), for which the Potency in [1] is 17.2 µM (active). Further, the Potency result in [2], in [3], in [4], in experiment [17], in [6] and in experiment [18] was “inactive” throughout. Moreover, the Potency result in [8], in experiment [9], in [10], in experiment [11], in experiment [12] and in experiment [13] was “inactive” each time. Besides, the Potency result in [16] is “inactive”.

In the case of `COCc1nnc(-c2ccc[n+]([O-])c2)n1-c1c(Cl)c(Cl)cc2[nH]c(=O)c(=O)[nH]c12`, the Potency entry in experiment [1], in [2], in experiment [3], in experiment [4], in experiment [5] and in [6] was “inactive” throughout. Also, the Potency entry in experiment [7], in experiment [8], in experiment [9], in experiment [10], in [11] and in [12] was “inactive” in each case. For the same compound, the Potency result in experiment [13], in [19] and in experiment [15] was “inactive” each time.

`OCCOc1cccc(OCCO)c1`: the Potency entry in experiment [1], in experiment [2], in experiment [3], in experiment [4], in [5] and in experiment [6] was “inactive” each time. In addition, the Potency entry in [7], in experiment [9], in experiment [11], in experiment [12], in experiment [13] and in experiment [14] was “inactive” throughout. In addition, the Potency result in experiment [15] and in experiment [16] was “inactive” each time.

As to `Cc1ncc([N+](=O)[O-])n1CC(O)CCl` (stereo not given), the Potency result in experiment [1], in experiment [2], in experiment [3], in experiment [4], in experiment [5] and in experiment [6] was “inactive” each time. In addition, the Potency result in [7], in experiment [8], in [9], in experiment [10], in experiment [11] and in [12] was “inactive” in each case. Also, the Potency result in experiment [13], in experiment [14], in experiment [15] and in [16] was “inactive” in each case.

With `C[n+]1c2cc(N)ccc2cc2ccc(N)cc21` (tested in a mixture with another compound), the Potency in experiment [1] was 6.68 µM (active); in experiment [2] it was 16.9 µM (active); in experiment [3] it was 21.3 µM (active); in experiment [4], 16.9 µM (active); in [9], 19 µM (active); in experiment [11], 19 µM (active). Besides, the Potency entry in [5], in experiment [7], in experiment [8] and in experiment [10] was “inactive” in each case.

In the case of `O=C1NCC2(CCN(CCc3ccccc3)CC2)O1`, the Potency entry in experiment [1], in experiment [2], in experiment [3], in [4], in experiment [5] and in experiment [6] was “inactive” throughout. In addition, the Potency result in experiment [7], in [8], in experiment [9], in experiment [10], in [11] and in [12] was “inactive” throughout. Besides, the Potency result in [13], in [14], in experiment [15] and in experiment [16] was “inactive” throughout.

For `COC(=O)CC(C)=O`, the Potency result in [1], in [2], in experiment [3], in experiment [4], in experiment [5] and in [6] was “inactive” in each case. Also, the Potency entry in experiment [7], in experiment [8], in experiment [9], in experiment [10], in experiment [11] and in experiment [12] was “inactive” each time. The Potency entry in experiment [15] and in experiment [16] was “inactive” each time.

Consider `CN1CCC(Nc2ncc3ncnc(Nc4ccc(F)c(Cl)c4)c3n2)CC1`, for which the Potency result in [1], in experiment [2], in experiment [3], in experiment [4], in experiment [5] and in experiment [6] was “inactive” in each case. Also, the Potency entry in experiment [8], in [9], in experiment [11], in experiment [14], in experiment [15] and in experiment [16] was “inactive” throughout. In addition, in experiment [10], the Potency is 8.18 µM (active).

Consider `C#Cc1cccc(Nc2ncnc3cc(OCCOC)c(OCCOC)cc23)c1`, for which the Potency result in experiment [1], in [2], in [3], in experiment [4], in [5] and in experiment [6] was “inactive” throughout. The Potency entry in experiment [7], in experiment [9], in [10], in experiment [19], in experiment [15] and in experiment [16] was “inactive” in each case.

`Clc1cccc(-c2cc(Cl)cc(Cl)c2)c1`: the Potency entry in experiment [1], in experiment [2], in [3], in experiment [4], in experiment [5] and in experiment [6] was “inactive” throughout. For the same compound, the Potency entry in [8], in experiment [9], in experiment [10], in experiment [12], in experiment [13] and in experiment [14] was “inactive” each time. Besides, the Potency result in experiment [19], in [15] and in experiment [16] was “inactive” throughout.

For the compound `C[C@H]1COc2c(C3(N)CC3)c(F)cc3c(=O)c(C(=O)O)cn1c23`, the Potency entry in experiment [1], in experiment [2], in [3], in experiment [4], in experiment [5] and in experiment [6] was “inactive” each time. In addition, the Potency result in experiment [7], in [8], in experiment [9], in [10], in experiment [13] and in [14] was “inactive” in each case. Besides, the Potency entry in experiment [19], in [15] and in [16] was “inactive” each time.
